High-throughput results: PubChem, The Scripps Research Institute Molecular Screening Center
hgDAF12 agonist – hgDAF-12 agonism, primary luciferase screen | HEK293 GAL4-hgDAF12 UAS-luciferase reporter, agonist luminescence; normalized to butyrate control | activation, % at 6.8 µM | hit rate 1.8% among 370,000;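 active means activation above a cutoff set at the mean of all screened compounds plus 3 SD, cut at about 10% in these data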;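 further: 0% = DMSO wells and 100% = sodium butyrate wells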
hcDAF-12 act – H. contortus DAF-12 activation, primary screen; HEK293 hcDAF-12 lit1-tk-luc reporter, luminescence; 0% DMSO, 100% Δ7-dafachronic acid; activation, % at 6.8 µM; hit rate 1.4% among 370,000;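 active means activation above the mean of all tested compounds plus 3 SD, cut at about 5.5% in these data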;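 further: 100% = response to 3 µM Δ7-dafachronic acid high control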
DAX1 StAR inh – blocks DAX1 repression of SF-1 activated StAR promoter; HEK293T StAR-luciferase reporter, SF-1/DAX-1 repression relief; inhibition, % at 6.8 µM; hit rate 1.1% among 370,000;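 active means inhibition above the mean over all tested compounds plus 3 SD, cut at about 3.6% in these data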;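 further: 0% = DAX-1 cells with DMSO and 100% = cells lacking DAX-1 with DMSO; higher inhibition means more luminescence from relief of DAX-1 repression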
ssDAF12 agonist – activators of S. stercoralis DAF-12 nuclear receptor. HEK293 ssDAF-12/GRIP1 lit1-tk-luc reporter, luminescence; % of 3 µM dafachronic acid response. activation, % at 6.8 µM. hit rate 1% among 370,000. AID 652126;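 active means activation above the mean over all tested compounds plus 3 SD, cut at about 0.9% in these data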;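 further: 0% = DMSO-only wells and 100% = 3 µM delta7-dafachronic acid wells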
SMARCA2 act – activators of SMARCA2 function; MG213 cells, MMTV-luciferase reporter, dexamethasone, overnight; activation, % at 9.1 µM; hit rate 1% among 370,000; AID 652017; in the data active means activation above about 7.8%;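 further: 0% = vehicle wells and 100% = reference activator wells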
An asterisk follows results filed as active; . = no result shown. Hits are enriched below; roughly 4.2% of the tested compounds scored in any of these assays.

SMILES | hgDAF12 agonist | hcDAF-12 act | DAX1 StAR inh | ssDAF12 agonist | SMARCA2 act
CCOc1ccc(C(=O)Nc2ncccc2Cl)cc1 | 11* | 2 | 1 | 0 | 2
CC(C)NC(=O)N1Cc2cc(C(=O)NC3CCC3)nc(-c3cccc(-c4cncnc4)c3)c2[C@H]1CCO | -3 | 0 | 1 | -1 | 2
Cc1cc(=O)[nH]c(=S)n1-c1ccccc1 | 9 | 2 | 2 | 0.9* | 5
COc1cccc(CN2CCSCC2)c1OC | 0 | -1 | 0 | -1 | 1
C#CCNC(=O)C[C@H]1C[C@@]2(C(=O)OC)C(=C[C@H](C(C)C)O[C@@H]2C2CC2)N(Cc2cccc3ccccc23)C1=O | -1 | -1 | -1 | -1 | -2
Cc1ccc2[nH]c3c(c2c1)CCC3=O | 1 | -2 | 0 | -1 | 1
O=C(Nc1ccc2oc(=O)ccc2c1)c1cc2ccccc2o1 | 6 | 4 | 0 | 0 | 5
Cc1ccc(S(=O)(=O)CC(=O)N(CCCN2CCOCC2)c2nc3c(F)cccc3s2)cc1 | 4 | 0 | 4.1* | 0 | 2
O=C(Nc1ccccc1Cl)c1ccccc1CC(O)(c1ccccc1)c1ccccc1 | -1 | -1 | -1 | -1 | -1
O=C(N/N=C/c1cccs1)c1cc(-c2ccc3ccccc3c2)n[nH]1 | 11* | 2 | 1 | 0 | 4
COC(=O)/C=C/c1ccc(-n2cncn2)cc1 | 4 | -1 | 0 | -1 | 7.8*
CC(C)NC(=O)NC1CCN(CC(=O)Nc2ccc3c(c2)OCCO3)CC1 | -1 | -3 | -3 | -1 | -6
Cn1c(SCC(=O)NCC2CCCO2)nnc1-c1c[nH]c2ccccc12 (stereo unspecified) | 2 | 0 | -1 | 0 | -1
O=C(CSc1nc2ccsc2c(=O)n1CC1CCC(C(=O)O)CC1)c1ccc(F)cc1 (stereo unspecified) | 11* | -1 | -1 | -2 | -4
O=C1CC(C(=O)Nc2ccc(Cl)cc2)n2ncnc2N1 (stereo unspecified) | -2 | -1 | 0 | -1 | 2
O=C(COC(=O)CNS(=O)(=O)c1ccc(Br)cc1Cl)NCCc1ccccc1 | 2 | 2 | -4 | 1.4* | -3
CCOc1cc(/C=N/NC(=O)c2cccs2)cc([N+](=O)[O-])c1O | 12* | 2 | 2 | 0 | 5
COc1cccc(NC(=S)Nc2cccc3ccccc23)c1 | 9 | 5 | 2 | 0 | 1
Cc1ccccc1CN1C(=O)c2ccccc2C1c1nnnn1-c1ccc2c(c1)OCCO2 (stereo unspecified) | -4 | 0 | -2 | -1 | 7.9*
O=C(Nc1ccc2c(c1)Cc1ccccc1-2)NC1CCCCN(Cc2ccc(Cl)cc2)C1=O (stereo unspecified) | 7 | 1 | 0 | 0 | -1
COc1cc(NC(=O)C2CCCN(S(=O)(=O)c3ccccc3[N+](=O)[O-])C2)cc(OC)c1 (stereo unspecified) | -4 | -3 | -1 | -2 | -1
O=c1sc(Nc2ccccc2)nc2ccsc12 | 9 | 6.2* | 2 | 0 | 7
O=C(COC(=O)c1nc(Cl)ccc1Cl)Nc1ccc(Cl)cn1 | 0 | 5.7* | 0 | 1.0* | -1
Cc1cccc(NC(=O)CSc2nc3c([nH]c4ccccc43)c(=O)n2C)c1 | 5 | 6.0* | 1 | 1 | -1
CCCC[C@@H]1C(=O)N2N=Cc3ccccc3[C@H]2N2N=Cc3ccccc3[C@@H]12 | -1 | -2 | -1 | -2 | 1
SMILES | hgDAF12 agonist | hcDAF-12 act | DAX1 StAR inh | ssDAF12 agonist | SMARCA2 act
CSCCC(N=C(NS(=O)(=O)c1ccccc1)c1ccccc1)C(=O)O (stereo unspecified) | -2 | -2 | -1 | 2.4* | 0
COc1cccc(/C=C2/SC(=S)N(CC(=O)Nc3nnc(C)s3)C2=O)c1 | 0 | 1 | 0 | -1 | -3
Oc1[nH]c2ccccc2c1/C=N/c1nccs1 | 6 | 5.7* | 1 | 1 | 4
CC1(C)CC(=O)C=C(c2ccc(COC(=O)/C=C/c3ccccc3)cc2)C1=O | 3 | 0 | -1 | -1 | -2
O=C(N/N=C\c1cc2c(cc1[N+](=O)[O-])OCO2)c1cccs1 | 2 | 0 | 2 | 0 | 6
CS(=O)(=O)NN1C(=O)c2ccccc2NC1c1ccccc1O (stereo unspecified) | 2 | -1 | 0 | -1 | -4
O=C(Nc1ccc(C(=O)c2ccccc2)cc1)c1ccccc1 | 11* | 0 | 1 | -1 | 1
COCCCN1C(=O)[C@H](CC(=O)N2CCCC2)[C@]2(C(=O)OC)CCCCC=C12 | 0 | 1 | 0 | -1 | -5
COc1ccc(-c2nnc3ccc(SCC(=O)Nc4nccs4)nn23)cc1OC | 0 | -2 | 0 | -2 | -1
CCCCNC(=O)C1(C)CCCCN1C(=O)c1cc(-c2ccccc2)cs1 (stereo unspecified) | -1 | -2 | -2 | -1 | -3
Cc1ccc2nc(-c3ccccc3)c(Cc3cccc(Cl)c3)n2c1 | 7 | 1 | 1 | 0 | 2
CO[C@H]([C@H](C)/C=C/N(C)C=O)[C@@H](C)C(=O)CC[C@H](C)[C@H](O)[C@H](C)[C@H]1OC(=O)/C=C/C(C)=C/C[C@H](O)C[C@@H]2C=CC[C@@H](C[C@H](OC)[C@@H](CO)[C@@H](OC)C[C@@H](OC)[C@@H]1C)O2 | -10 | -4 | . | -1 | .
CCOC(=O)/C(C#N)=C/c1c(Oc2cccc(C)c2)nc2ccccn2c1=O | -1 | 1 | -1 | -1 | -3
Cc1nn(-c2ccccc2)c(Cl)c1/C=N/NC(=O)c1ccco1 | 12* | 1 | 2 | -1 | 1
Cc1ccc(Cc2c(-c3ccccc3)nc3cc(C)ccn23)cc1 | 11* | 4 | 3 | 1.3* | 2
O=C(CCC(=O)c1cccs1)NCCc1ccc(F)cc1 | -3 | 3 | 3.8* | 0 | -1
CCN(CC)c1ncnc2c1ncn2[C@H]1CN(Cc2ccc(F)cc2)C[C@@H](CO)O1 | -1 | -3 | -1 | -1 | -2
COc1ccc(C(=O)c2ccccc2)cc1 | 0 | 2 | 1 | 16* | -4
Nn1c(SCC(=O)Nc2ccc(OCc3ccccc3)cc2)nnc1-c1cc(-c2ccc(Cl)cc2)n[nH]1 | 1 | 1 | -2 | -1 | -6
c1ccc(-n2nnc(-c3cccnc3)n2)cc1 | 11* | 4 | 1 | 0 | 5
CC(=O)c1cccc(NC(=O)c2c(C)nn(-c3ccccc3)c2Cl)c1 | 0 | -2 | 0 | -2 | 4
O=C(NNC1=C(C(=O)C(F)(F)F)CCC1)c1cccc(Cl)c1 | 13* | 2 | 2 | -1 | 3
CC(C)n1nnnc1C1c2ccccc2C(=O)N1CCOc1ccccc1 (stereo unspecified) | 13* | 5 | 2 | 1 | 6
COC(=O)C1(F)C(=O)NC(=O)NC1OC (stereo unspecified) | 6 | -1 | -1 | -1 | 0
